Compound activity deposited in PubChem BioAssay by National Center for Advancing Translational Sciences (NCATS).
HT1080 IDH1KD tx – HT-1080 IDH1 knockdown cell toxicity (counter line) | HT-1080 IDH1 knockdown viability, ATP luminescence, 48 h | Potency, µM (top dose mostly 46.1 µM), without a hit: at the highest dose activity, negative = toxicity, most hits filed as cytotoxic | 360,000 compounds, 2% hits | AID 686971;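 note: 0% = DMSO wells and -100% = cell-free medium wells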
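Assay cells: HT-1080 with IDH1 knockdown, 750 per well, RPMI/5% FBS. Exposure: 48 h at 37 °C following 2 h pre-incubation. Read: CellTiter-Glo luminescence; fitted concentration-response, curve class assigned.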
KB-V1 MDR tox – kills drug-selected multidrug resistant KB-V1 cells; AID 1347076; Potency, µM (highest dose often 46.1 µM), actives largely listed as cytotoxic; 400,000 compounds, 3.4% hits; KB-V1 MDR cells viability, CellTiter-Glo, 72 h; note: nearly all actives have a fitted effect of over 60% in size
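Luminescent ATP read-out (CellTiter-Glo, 10 min) measures survival of drug-selected KB-V1 MDR cells after 72 h, 37 degrees C compound exposure. Medium: phenol-red-free DMEM, 10% FBS. Values from fitted concentration-response curves.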
DT40 TDP1 CPT – growth inhibition of DT40 Tdp1-/-;hTDP1 cells with camptothecin (screen for TDP1 inhibitors). 420,000 compounds, 12% hits. Potency, µM (highest dose often 46.2 µM), for inactives: at the top dose activity change, negative = growth inhibition, hits mostly inhibitors. AID 686979. chicken DT40 Tdp1-/-;hTDP1 cells + 20 nM CPT, ATP luminescence, 48 h; note: nearly all actives have a fitted effect of over 55% in size
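Chicken DT40 Tdp1-/- cells complemented with human TDP1, 400 cells/well, exposed to compounds plus 20 nM camptothecin for at least 48 h at 37 C; viability read as ATP content by CellTiter-Glo luminescence.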
TDP1 cell noCPT – qHTS for Inhibitors of human tyrosyl-DNA phosphodiesterase 1 (TDP1): qHTS in cells in absence of CPT; 420,000 compounds, 15% hits; DT40 Tdp1-/- hTDP1 cells, no CPT, ATP luminescence, 48 h; Potency, µM (top dose mostly 46.2 µM), without a hit: top-dose activity change, negative = growth inhibition, most hits filed as inhibitors; note: nearly all actives have a fitted effect of over 55% in size
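Readout: luminescence from CellTiter-Glo after 30 min in the dark at RT. Cells: DT40 Tdp1-/- with stable hTDP1, 400/well. Exposure: compounds alone, ≥48 hr, 37 °C.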
HT1080NT lethal – kills 2HG-producing HT-1080-NT fibrosarcoma cells; HT-1080-NT fibrosarcoma viability, CellTiter-Glo ATP luminescence, 48 h; Potency, µM (top dose mostly 46.1 µM), inactives show at the highest dose activity, negative = less viability, hits mostly cytotoxic; 360,000 compounds, 1.6% hits; AID 686970;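 note: NT is the 2HG producing partner of a matched IDH1 knockdown line; 0% = DMSO-treated cells and -100% = media-only wells without cells; nearly all actives have a fitted effect of over 55% in size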
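Toxicity toward the 2HG-producing NT line was scored as %Activity, normalised to DMSO and no-cell wells, from CellTiter-Glo luminescence after 48 hours' treatment.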
KB-3-1 tox – KB-3-1 parental cell cytotoxicity; KB-3-1 viability, CellTiter-Glo ATP luminescence, 72 h; Potency, µM (highest dose often 46.1 µM), most hits filed as cytotoxic; 400,000 compounds, 1.4% hits; AID 1347075; note: nearly all actives have a fitted effect of over 60% in size
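Parental KB-3-1 viability, qHTS format: 72 h compound exposure, 37 °C; CellTiter-Glo; media-only wells and DMSO plates as controls; concentration-effect fits on corrected data.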
Numbers without * were called inactive; i = inactive; ? = inconclusive; / = no result shown; [ ] = remark or other dose. Compounds with a hit are over-represented: about 19% of the library has one in this group of screens. Calls come from the whole dose curve; as a rule, active = well fitted curve in the direction sought with a large enough effect; inconclusive = small, poorly fitted or top-dose-only effect, or another doubt; inactive = no such curve, though single readings can be large; an effect the other way counts as inactive or inconclusive. Unless noted, % is set by controls: 0 for no effect and ±100 for the full control effect; potency is the fitted concentration of half-maximal effect.

SMILES	HT1080 IDH1KD tx	KB-V1 MDR tox	DT40 TDP1 CPT	TDP1 cell noCPT	HT1080NT lethal	KB-3-1 tox
N#Cc1cccc(NC(=O)c2cc(C3CCCCN3C(=O)c3ccccc3)on2)c1 (stereo not given)	-9%	i	18µM*	10µM*	-1%	i
Cc1nn(-c2ccccc2)c2c1N(CCCC(=O)NC(C)c1ccccc1)C(=O)CS2 (stereo not given)	/	i	15µM*	?	/	i
CCOC(=O)c1c(-c2ccccc2)nc2ccc(C)cn12	5%	21µM*	?	16µM*	8%	i
Cc1ccc(-n2ncc(C(=O)NC3CCN(Cc4ccccc4)CC3)c2C2CCN(C(=O)OC(C)(C)C)CC2)cc1C	/	i	21µM*	15µM*	/	i
COc1ccc(S(=O)(=O)N(C)c2ccc(C(=O)Nc3cccnc3)cc2)cc1OC	9%	?	-14%	-11%	5%	?
CCc1ccc(CN(C)Cc2nc(Cc3ccc(OC)c(OC)c3)no2)nc1	6%	?	16µM*	?	-15%	i
COc1ccccc1CNc1nc(NCc2ccc3occc3c2)c2sccc2n1	?	i	21µM*	21µM*	16µM*	i
Fc1cccc(CN2CCN3CCCC3C2C2CCCCC2)c1 (stereo not given)	-21%	i	?	?	-25%	i
N#CCCn1nc(-c2ccccc2)cc1Nc1ccccc1NC(=O)c1cccs1	-10%	i	?	-27%	-10%	i
O=C(CCc1nc(-c2ccccc2F)no1)Nc1ccc(Oc2ccccc2)cc1	16µM*	?	23µM*	10µM*	15µM*	?
Cc1sc2ncnc(N3CCC(C(=O)Nc4ccc(Cl)cc4Cl)CC3)c2c1C	-26%	i	?	18µM*	-12%	i
COc1ccc(NC(=O)Nc2cccs2)cc1OC	10%	i	-20%	-17%	2%	i
COc1cccc(OC)c1OCCCc1c(C)n[nH]c1C	1%	18µM*	-21%	-7%	2%	i
COc1cccc(NC(=O)c2ccc(-c3ccccc3[N+](=O)[O-])o2)c1	-14%	?	?	?	-6%	i
CCOC(=O)c1sc(N=NC2=C(O)CCCC2=O)c(C(=O)OCC)c1C	?	i	-19%	-14%	-16%	i
Cc1cc(NC(=O)C(Cl)c2ccccc2)no1 (stereo not given)	?	?	7.3µM*	?	?	?
Nc1ccc2c(c1Cl)C(=O)c1ccc(N)c(Cl)c1C2=O	-2%	i	2%	?	2%	i
CCCCCCCN(C(=O)CCl)c1ccccc1C	?	i	18µM*	15µM*	-11%	i
Cc1ccc(Cn2c(C)c(CNCCCc3ccccc3)c(C(=O)O)c2C)cc1	/	i	?	?	/	i
COc1cc(/C=C2\SC(=S)N(N(C)c3ccccc3)C2=O)ccc1O	1%	i	8%	4%	8%	i
COc1ccc(-c2noc(COc3cc(C)c(Br)c(C)c3)n2)cc1OC	/	i	-29%	-27%	/	i
COc1ccc(NC(=O)CSCC(=O)N(C)Cc2c(F)cccc2Cl)cc1	0%	i	?	?	-1%	i
COc1ccc(Br)cc1CNC(=O)CCc1nc(-c2ccccc2F)no1	-11%	i	16µM*	?	-4%	i
NNc1ncnc2sc3c(c12)CCC3	-12%	i	8.2µM*	18µM*	0%	?
COC(=O)c1ccc(Oc2cc(C)nc(-n3nc(C)cc3C)n2)cc1	1.1µM*	1.8µM*	0.73µM*	0.58µM*	1.3µM*	1.3µM*
SMILES	HT1080 IDH1KD tx	KB-V1 MDR tox	DT40 TDP1 CPT	TDP1 cell noCPT	HT1080NT lethal	KB-3-1 tox
O=C(N/N=C/c1ccc(Br)s1)c1ccc([N+](=O)[O-])cc1	?	i	?	2.6µM*	?	?
COc1ccc(Cl)cc1NC(=O)CSC1=NN2CCCC(=O)N=C2S1	-23%	i	?	12µM*	-6%	i
COc1ccc2c(c1)C(=O)N1[C@H]3c4cc(Cl)ccc4OC[C@@H]3[C@H](c3ccccc3)[C@]1(C)C(=O)N2	15µM*	?	?	?	6.5µM*	?
O=C(NC(=S)N1CCCCC1c1cccnc1)c1ccc(F)cc1 (stereo not given)	9%	i	-2%	13%	4%	i
CC(C)CN(C(=O)CSc1n[nH]c(-c2cccs2)n1)C1CCS(=O)(=O)C1 (stereo not given)	-6%	i	-6%	-11%	-4%	i
O=S(=O)(Nc1nc2ccccc2nc1NCC1CCCO1)c1cccc(Cl)c1 (stereo not given)	-20%	i	?	16µM*	-18%	i
O=C1CC(c2ccc(F)cc2)CC2=C1C(c1ccc([N+](=O)[O-])o1)Nc1ccccc1N2 (stereo not given)	-12%	i	?	16µM*	-6%	i
Nn1c(SCC(=O)Nc2ccc(F)cc2)nnc1-c1cccnc1	9%	i	-4%	10%	11%	i
CCCn1c(NC(=O)c2cccc(S(=O)(=O)N3CCCC3)c2)nc2ccccc21	?	16µM*	23µM*	13µM*	?	16µM*
